Laboratory results: PubChem BioAssay (NCI)
This is part of a sample that, as a whole, favours compounds with a hit. Of some 83,000 tested, about 20% had one in any assay.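 Interpretation: 100, growth as untreated; towards 0, rising growth inhibition; 0, no net growth; 0 to -100, cell death. Compounds scoring below 10 were considered active.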 A number with no mark means an inactive call. The source made the active and inactive calls.

Key:
Test in all cases: NCI-60 one-dose screen, 48 h (100 = growth as untreated, 0 = no growth, -100 = all killed)
Details in all cases: 10 µM unless noted
[1] = system: NCI-H23 lung
[2] = system: NCI-H226 lung
[3] = system: NCI-H322M lung
[4] = system: HOP-62 NSCLC
[5] = system: NCI-H460 lung
[6] = system: NCI-H522 lung
[7] = system: A549/ATCC NSCLC
[8] = system: 786-0 renal
[9] = system: COLO 205 colon

Q: `CCCS(=O)(=O)N1CCCC(C(=O)Nc2nc3ccc(NC(=O)c4ccc(F)c(OC)c4F)cc3s2)C1` (stereo not given) was tested. Which growth [1] did it give?
A: 33.9%

Q: And the growth [2]?
A: 27.9%

Q: What about the growth [3] of the same molecule?
A: 75.6%

Q: And the growth [4]?
A: 68.4%

Q: What about the growth [5] of the same molecule?
A: 55.9%

Q: What about the growth [6] of the same molecule?
A: 39.9%

Q: What about the growth [7] of the same molecule?
A: 57%

Q: And the growth [8]?
A: 37.6%

Q: And the growth [9]?
A: 31.6%

Q: Which growth [1] does the source give for `N#Cc1c(-c2ccccc2Cl)cc(-c2ccc3ccccc3c2)[nH]c1=O` here?
A: 38.8%

Q: What about the growth [2] of the same molecule?
A: -24.5% (active)

Q: And the growth [3]?
A: 28.1%

Q: And the growth [4]?
A: -7.48% (active)

Q: And the growth [5]?
A: -13.8% (active)

Q: And the growth [6]?
A: 85%

Q: And the growth [7]?
A: 17.5%

Q: What about the growth [8] of the same molecule?
A: -40.9% (active)

Q: What about the growth [9] of the same molecule?
A: 108%

Q: `O=c1oc2ccccc2cc1-c1csc(N2N=C(c3ccccc3)CC2c2ccc(N3CCOCC3)cc2)n1` (stereo not given) was tested. Which growth [1] did it give?
A: 95.9%

Q: What about the growth [2] of the same molecule?
A: 94.6%

Q: What about the growth [3] of the same molecule?
A: 120%

Q: And the growth [4]?
A: 106%

Q: And the growth [5]?
A: 107%

Q: What about the growth [6] of the same molecule?
A: 101%

Q: And the growth [7]?
A: 114%

Q: And the growth [8]?
A: 118%

Q: What about the growth [9] of the same molecule?
A: 118%

Q: Which growth [1] does the source give for `CC(=O)c1cccc(NC(=O)CCC(=O)NS(=O)(=O)c2ccc(C)cc2)c1` here?
A: 108%

Q: And the growth [2]?
A: 108%

Q: What about the growth [3] of the same molecule?
A: 109%

Q: What about the growth [4] of the same molecule?
A: 98.6%

Q: What about the growth [5] of the same molecule?
A: 120%

Q: And the growth [6]?
A: 102%

Q: What about the growth [7] of the same molecule?
A: 100%

Q: And the growth [8]?
A: 105%

Q: What about the growth [9] of the same molecule?
A: 113%

Q: How did the growth [1] turn out when `COc1ccc(/C=C/c2nc3ccccc3c(=O)n2CC(=O)Nc2ccc(Cl)cc2)cc1` was run?
A: 60.7%

Q: What about the growth [2] of the same molecule?
A: 30.4%

Q: And the growth [3]?
A: 88.8%

Q: What about the growth [4] of the same molecule?
A: 8.06% (active)

Q: What about the growth [5] of the same molecule?
A: 22.6%

Q: And the growth [6]?
A: 64.1%

Q: What about the growth [7] of the same molecule?
A: 23%

Q: What about the growth [8] of the same molecule?
A: 27.5%

Q: What about the growth [9] of the same molecule?
A: 74.6%

Q: With `O=C(O)Cn1c(O)c(/C=C2/C=c3cc4c(cc3=NC2=O)OCCO4)sc1=S` as the molecule, how does the growth [1] read?
A: 97.7%

Q: What about the growth [2] of the same molecule?
A: 103%

Q: What about the growth [3] of the same molecule?
A: 101%

Q: And the growth [4]?
A: 105%

Q: What about the growth [5] of the same molecule?
A: 118%

Q: And the growth [6]?
A: 103%

Q: And the growth [7]?
A: 114%

Q: What about the growth [8] of the same molecule?
A: 108%

Q: What about the growth [9] of the same molecule?
A: 119%

Q: Which results are given for `CCOC(=O)/C=C/c1cccc2c1C(=O)NC(C)(c1cc3cc(Cl)ccc3oc1=O)N2` (stereo not given)?
A: growth [1]: 50.9%; growth [2]: 46.1%; growth [3]: 56.4%; growth [4]: 55.7%; growth [5]: 47.4%; growth [6]: 33.8%; growth [7]: 47.2%; growth [8]: 31.4%; growth [9]: 31.7%

Q: How did the growth [1] turn out when `CN(C)c1nc(NCCNS(=O)(=O)c2ccc(C3=Nc4c(N)nc(N)nc4NC(c4ccccc4)C3)cc2)nc(Nc2ccc(F)cc2)n1` (stereo not given) was run?
A: 58.6%

Q: And the growth [2]?
A: 52.8%

Q: What about the growth [3] of the same molecule?
A: 58.4%

Q: What about the growth [4] of the same molecule?
A: 81.1%

Q: What about the growth [5] of the same molecule?
A: 25.9%

Q: And the growth [6]?
A: 43.1%

Q: What about the growth [7] of the same molecule?
A: 56.4%

Q: What about the growth [8] of the same molecule?
A: 29.7%

Q: And the growth [9]?
A: 44%

Q: Which results are given for `CCOC(=O)c1ccc(Nc2nc(NN)nc(-c3ccc(F)cc3)c2C#N)cc1`?
A: growth [1]: 110%; growth [2]: 116%; growth [3]: 109%; growth [4]: 103%; growth [5]: 112%; growth [6]: 98.5%; growth [7]: 105%; growth [8]: 103%; growth [9]: 119%

Q: What does the source list for `COc1cc(OC)c2c3nc4cc(C)c(C)cc4nc3n(CCN(C)C)c2c1`?
A: growth [1]: 67.4%; growth [2]: 72.4%; growth [3]: 73.3%; growth [4]: 70.9%; growth [5]: 53.7%; growth [6]: 56.2%; growth [7]: 8.98% (active); growth [8]: 50.7%; growth [9]: 48.4%
